Assay [1] is described as follows: inhibitors of TNFa-induced NFkB p65 translocation, primary screen, imaging, HUVEC, MLSMR starter and 10KST1 sets (AID 438;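 active = inhibition above 20% together with a positive visual image hit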;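 note: compound added about 3h40 before a 20 min TNFalpha stimulation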;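 for inhibition: signal is the nuclear over cytoplasmic p65 intensity ratio per well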). The note with it: HUVEC TNFa-induced p65 nuclear translocation; cell count: measured here: nuclei count (cytotoxicity indicator), at 2.08 µM; inhibition: at 2 µM, stronger effect = higher value, 0% TNFa-plus-vehicle, 100% no-TNFa wells.
Assay [2] can be described thus: reduction of polyQ htt aggregates in cells – imaging, exon1htt(103Q)mCFP cells, high-content imaging, primary screen (AID 483;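 active = visual image review flags a hit and inhibition of aggregation exceeds 20%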;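 note: compound exposure lasted 3 days before fixation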;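 for nuclei count: percent of the per-plate median nuclei count of sample wells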). The settings on record: exon1htt(103Q)mCFP cell line, aggregate imaging, at 2 µM; inhibition of aggregation: stronger effect = higher value; nuclei count: measured here: cell count, toxicity.
Assay [3] in a line: endothelial E-selectin expression blockers – imaging, HUVEC, immunofluorescence, MLSMR starter and 10KST1 sets, primary screen (AID 487;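 active = visually confirmed hit in the image check and inhibition above 20%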;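 for inhibition: signal is fraction of cell area covered by stained E-selectin grains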;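 for nuclei count: 100% = median nuclei count of all wells on the same plate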). The settings on record: HUVEC TNFalpha-induced E-selectin immunofluorescence imaging, at 2 µM; inhibition: stronger effect = higher value; nuclei count: measured here: cell number, toxicity.
Assay [4] concerns the target Voltage-gated potassium channel subunit beta-2 (Rattus norvegicus) (UniProt P62483). The experiment in a line: inhibitors of rat Kvbeta2 reductase activity – biochemical, NADPH fluorescence, primary screen (AID 622;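 active = fluorescence slope higher than the sample average by over 3 SD, cut at about -0.22 in these data, passing the limit was not always enough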;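 note: slope of raw intensity against log time taken from 70 to 1610 s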). The settings on record: recombinant KvBeta, 4-cyanobenzaldehyde reduction, at 10 µM, stronger effect = higher value.
Assay [5] has the same target. Description: enhancers of rat Kvbeta2 NADPH turnover – biochemical, NADPH fluorescence, primary screen (AID 623).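 Note: fluorescence intensity change per second fitted from 20 to 320 s.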 The settings on record: Recombinant KvBeta, NADPH fluorescence decrease slope, 10 min; at 10 µM; stronger effect = lower value.
Assay [6] addresses Alpha-2C adrenergic receptor (Homo sapiens) (UniProt P18825). Description: compounds altering alpha2C-coupled GIRK flux – cell-based, HEK293 alpha2C/GIRK1/2, thallium flux, primary screen (AID 624;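 active = fluorescence slope after compound addition differing from the mean of all screened samples at 99.7% confidence, in either direction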;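 note: slope of fluorescence ratio to pre-addition baseline per second over 15 to 24 s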). The note with it: thallium flux BTC fluorescence, at 10 µM, actives lie on both sides.
Assay [7] can be described thus: blockers of RIG-like receptor reporter activation – cell-based, Sendai virus stimulus, luciferase, 10K MLSCN set, TLR/RLR signaling modifier project, primary screen (AID 602276;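 active = inhibition at or above 50% at 10 µM; inactive = inhibition below 50%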;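 note: firefly luciferase from ISG56 promoter only with Renilla not read in this screen; 0% = Sendai virus plus DMSO and 100% = medium plus DMSO without virus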). The settings on record: HEK293 RL24 IRF3 luciferase reporter, at 10 µM, stronger effect = higher value.
A short description of assay [8]: TLR3 IRF3 reporter activation blockers – cell-based, poly I:C stimulus, luciferase, 10K MLSCN set, primary screen (AID 602277;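 active = inhibition of the reporter signal at or above 50%; inactive = inhibition below 50%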). The note with it: HEK293-TLR3 RL24 IRF3 luciferase reporter, at 10 µM, stronger effect = higher value.

Structures are written as SMILES. Activity calls are given as the source filed them.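 Rule for the calls, unless noted: active = NADPH fluorescence slope more negative than the mean of all samples by about 3 SD, 99.7% confidence; inactive = the rest.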

Chain of Alpha-2C adrenergic receptor (Homo sapiens) (P18825 whole entry, looked up): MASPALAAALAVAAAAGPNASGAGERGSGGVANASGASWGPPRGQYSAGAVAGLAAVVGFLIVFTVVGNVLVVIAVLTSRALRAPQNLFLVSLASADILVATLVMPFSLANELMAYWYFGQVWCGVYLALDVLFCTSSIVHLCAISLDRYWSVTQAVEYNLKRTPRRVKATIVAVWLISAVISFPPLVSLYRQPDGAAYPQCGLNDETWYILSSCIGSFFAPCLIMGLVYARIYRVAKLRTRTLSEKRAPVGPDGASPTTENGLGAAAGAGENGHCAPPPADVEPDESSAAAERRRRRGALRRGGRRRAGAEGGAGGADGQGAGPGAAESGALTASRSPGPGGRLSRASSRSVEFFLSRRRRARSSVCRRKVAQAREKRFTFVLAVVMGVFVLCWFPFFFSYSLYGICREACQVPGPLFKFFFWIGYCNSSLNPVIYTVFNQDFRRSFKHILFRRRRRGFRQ
Chain of Voltage-gated potassium channel subunit beta-2 (Rattus norvegicus) (P62483 whole entry, looked up): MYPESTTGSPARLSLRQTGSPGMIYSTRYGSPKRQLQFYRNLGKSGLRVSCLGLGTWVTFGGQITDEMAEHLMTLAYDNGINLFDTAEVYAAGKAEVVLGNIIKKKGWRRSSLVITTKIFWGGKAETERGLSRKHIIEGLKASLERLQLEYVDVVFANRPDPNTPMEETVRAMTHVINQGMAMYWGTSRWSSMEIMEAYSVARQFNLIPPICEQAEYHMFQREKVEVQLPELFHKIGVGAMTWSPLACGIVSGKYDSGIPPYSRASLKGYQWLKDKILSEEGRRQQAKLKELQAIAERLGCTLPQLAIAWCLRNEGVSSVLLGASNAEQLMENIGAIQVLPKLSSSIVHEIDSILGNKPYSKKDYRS

As for `NC(=O)c1cccc2c1C(=O)N(C1CCCCC1)C2`, in assay [1], the cell count was 836. Moreover, the inhibition in assay [1] was -0.6% (inactive); in assay [3], -26.1% (inactive); in assay [7], 5.66% (inactive); in assay [8], 24.7% (inactive). The inhibition of aggregation in assay [2] is -14.1% (inactive). Also, the results for the nuclei count in assay [2] and in assay [3] were 91.2% and 117%, respectively. Besides, in assay [4], the fluorescence slope is -0.569 (inactive). In addition, the NADPH fluorescence slope in assay [5] is -1.8e-05 (inactive). Besides, the slope in assay [6] was 0.00605 (inactive).

For `Cc1ccc(CNC(=O)C2CCCN(S(=O)(=O)c3cnc[nH]3)C2)cc1` (centres undefined), the cell count in assay [1] worked out at 768. Further, the inhibition in assay [1] was -11% (inactive); in assay [3], -23.4% (inactive); in assay [7], -2.34% (inactive); in assay [8] it was 15.9% (inactive). Moreover, in assay [2], the inhibition of aggregation is -30.5% (inactive). The values for the nuclei count in assay [2] and in assay [3] were 102% and 92.7%, respectively. Also, in assay [4], the fluorescence slope is -0.538 (inactive). Besides, in assay [5], the NADPH fluorescence slope was -1.6e-05 (inactive). Besides, the slope in assay [6] was 0.00735 (inactive).

With `O=C(Nc1cccc2ccccc12)N1CCOCC1`, the cell count in assay [1] was determined as 654. The inhibition was -3.4% (inactive) in assay [1], -33.2% (inactive) in assay [3], 18.7% (inactive) in assay [7] and 23.7% (inactive) in assay [8]. Moreover, the inhibition of aggregation in assay [2] is -12% (inactive). The nuclei count in assay [2] was 116%; in assay [3], 106%. For the same molecule, the fluorescence slope in assay [4] was -0.341 (inactive). Moreover, the NADPH fluorescence slope in assay [5] was -6.3e-05 (inactive). In assay [6], the slope is 0.00634 (inactive).

Regarding `CCOc1ccc(-c2cc(C(=O)N3CCN(c4ccccn4)CC3)c3ccccc3n2)cc1`, the cell count in assay [1] was found to be 619. Moreover, the inhibition in assay [1] is 7.9% (inactive); in assay [3] it was -19.3% (inactive); in assay [7], 34% (inactive); in assay [8], -64.8% (inactive). Moreover, in assay [2], the inhibition of aggregation is -11.8% (inactive). Further, the nuclei count in assay [2] worked out at 86.4%; in assay [3] it was 111%. Besides, the fluorescence slope in assay [4] is -0.473 (inactive). The NADPH fluorescence slope in assay [5] is -6.7e-06 (inactive). In addition, the slope in assay [6] was 0.00673 (inactive).

Turning to `CNC(=O)C1C2C=CC3(O2)C1C(=O)N(C1CC1)C3C(=O)NCc1ccc(OC)cc1` (centres undefined), the cell count in assay [1] is 199. In addition, the inhibition in assay [1] is 11.8% (inactive); in assay [3], 41.6% (inactive); in assay [7], 14.1% (inactive); in assay [8] it was 20.2% (inactive). In addition, the inhibition of aggregation in assay [2] is -5.5% (inactive). The results for the nuclei count in assay [2] and in assay [3] were 102% and 98.4%, respectively. In addition, the fluorescence slope in assay [4] is -0.533 (inactive). Further, the NADPH fluorescence slope in assay [5] is -3.2e-05 (inactive). The slope in assay [6] was 0.00639 (inactive).

With `CCc1nc(C)c(C#N)c2cc(OC)c(OC)cc12`, in assay [1], the cell count is 387. Besides, the inhibition in assay [1] is -1.1% (inactive); in assay [3], -7.1% (inactive); in assay [7], 15.2% (inactive); in assay [8] it was 21.3% (inactive). The inhibition of aggregation in assay [2] is -2.1% (inactive). Moreover, the figures for the nuclei count in assay [2] and in assay [3] were 79.3% and 97.7%, respectively. Besides, the fluorescence slope in assay [4] was -0.446 (inactive). Besides, in assay [5], the NADPH fluorescence slope is -7.7e-05 (inactive). Moreover, the slope in assay [6] is 0.00607 (inactive).

Consider `OC1C=CSc2nc3ccccc3n21` (centres undefined), for which the cell count in assay [1] was 398. Further, the inhibition in assay [1] is 4.9% (inactive); in assay [3] it was -50.3% (inactive); in assay [7], 4.8% (inactive); in assay [8], 17.8% (inactive). Moreover, the inhibition of aggregation in assay [2] is -12.9% (inactive). In addition, the nuclei count was 102% in assay [2] and 113% in assay [3]. The fluorescence slope in assay [4] is -0.467 (inactive). In assay [5], the NADPH fluorescence slope was -3.8e-05 (inactive). The slope in assay [6] is 0.00527 (inactive).

With `O=C(Nc1cccnc1)c1cccc(NC(=O)c2ccco2)c1`, the cell count in assay [1] was 350. The inhibition in assay [1] was 1.5% (inactive); in assay [3], 13.4% (inactive); in assay [7], 16.9% (inactive); in assay [8], 22.4% (inactive). For the same molecule, in assay [2], the inhibition of aggregation is -3.4% (inactive). Moreover, the nuclei count stood at 104% in assay [2] and 115% in assay [3]. In addition, in assay [4], the fluorescence slope was -0.446 (inactive). For the same molecule, the NADPH fluorescence slope in assay [5] was 6.3e-05 (inactive). Moreover, in assay [6], the slope is 0.00622 (inactive).

With `O=C(Nc1nc2c(s1)CCc1ccccc1-2)c1cccs1`, in assay [1], the cell count came to 637. For the same molecule, the inhibition is -3.6% (inactive) in assay [1], 30.8% (inactive) in assay [3], 12.8% (inactive) in assay [7] and -8.29% (inactive) in assay [8]. Besides, the inhibition of aggregation in assay [2] is -9.4% (inactive). In addition, the nuclei count amounted to 115% in assay [2] and 86.1% in assay [3]. Besides, in assay [4], the fluorescence slope was -0.361 (inactive). Moreover, in assay [5], the NADPH fluorescence slope is 1.5e-05 (inactive). The slope in assay [6] was 0.00613 (inactive).

Turning to `O=C(NCCN1C(=O)C2C3C=CC(C3)C2C1=O)Nc1ccccn1` (centres undefined), the cell count in assay [1] amounted to 635. Besides, the inhibition in assay [1] is 0.8% (inactive); in assay [3], -12.9% (inactive); in assay [7], 7.16% (inactive); in assay [8], 16.9% (inactive). The inhibition of aggregation in assay [2] is 12.9% (inactive). For the same molecule, the nuclei count in assay [2] turned out to be 72.4%; in assay [3], 108%. In addition, in assay [4], the fluorescence slope is -0.603 (inactive). Further, the NADPH fluorescence slope in assay [5] is 1.9e-05 (inactive). For the same molecule, the slope in assay [6] is 0.00714 (inactive).

Take `CCOC(=O)Cn1c(=N)n(CCOc2cccc(C)c2)c2ccccc21`: in assay [1], the cell count came to 426. Further, the inhibition in assay [1] was -18.5% (inactive); in assay [3], -112% (inactive); in assay [7] it was 11.4% (inactive); in assay [8] it was 19.4% (inactive). The inhibition of aggregation in assay [2] was 19.9% (inactive). Also, the nuclei count came out at 108% in assay [2] and 224% in assay [3]. Moreover, the fluorescence slope in assay [4] was -0.322 (inactive). Further, the NADPH fluorescence slope in assay [5] is 2e-05 (inactive). Also, the slope in assay [6] was 0.00636 (inactive).

As for `CN(C)CCCN1C(=O)C(=O)/C(=C(/O)c2ccncc2)C1c1cccc(Br)c1` (centres undefined), the cell count in assay [1] was found to be 245. For the same molecule, the inhibition in assay [1] is -2.8% (inactive); in assay [3], 1.2% (inactive); in assay [7] it was -6.87% (inactive); in assay [8], -3.17% (inactive). Besides, the inhibition of aggregation in assay [2] is -9.4% (inactive). Further, the nuclei count in assay [2] came out at 94.1%; in assay [3] it was 103%. Also, the fluorescence slope in assay [4] was -0.612 (inactive). Also, the NADPH fluorescence slope in assay [5] is -7.1e-05 (inactive). Further, the slope in assay [6] was 0.00373 (inactive).

With `CC12CN3CC(C)(CN(C1)C3c1ccc(Cl)cc1Cl)C2=O` (centres undefined), the cell count in assay [1] was 849. In addition, the inhibition in assay [1] was -4.6% (inactive); in assay [3] it was -21.6% (inactive); in assay [7], 1.89% (inactive); in assay [8], 28.2% (inactive). In assay [2], the inhibition of aggregation is -26.4% (inactive). Besides, the nuclei count in assay [2] was determined as 123%; in assay [3] it was 121%. Besides, the fluorescence slope in assay [4] is -0.557 (inactive). In addition, the NADPH fluorescence slope in assay [5] was -1.9e-05 (inactive). Besides, the slope in assay [6] is 0.00699 (inactive).

For `CCOc1ccccc1NC(=O)CSc1nnc(Cc2cccn2C)n1-c1ccc(F)cc1`, the cell count in assay [1] came to 529. Besides, the inhibition is -2.9% (inactive) in assay [1], -55.6% (inactive) in assay [3], 12.1% (inactive) in assay [7] and 31.3% (inactive) in assay [8]. Further, the inhibition of aggregation in assay [2] is -9.7% (inactive). For the same molecule, the nuclei count in assay [2] is 93.1%; in assay [3], 109%. In addition, in assay [4], the fluorescence slope is -0.577 (inactive). The NADPH fluorescence slope in assay [5] was -3.6e-05 (inactive). In addition, the slope in assay [6] was 0.00579 (inactive).
